# Measured values reported in PubChem BioAssay (NCI).
# Compounds without any hit were thinned out: in the full panel of roughly 83,000, 20% have a hit.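 The test compound was applied at a single concentration to cells in 96-well plates for 48 hours, and percent growth was recorded.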 Values without a mark were called inactive. The source made the active and inactive calls. How the source made its calls: active means growth percent below 10; inactive means the rest.
# Key:
# Assay in all cases: NCI-60 one-dose screen, 48 h (100 = growth as untreated, 0 = no growth, -100 = all killed)
# Details in all cases: 10 µM unless noted
# SR leukemia = system: SR leukemia
# RPMI-8226 leukemia = system: RPMI-8226 leukemia
# OVCAR-8 ovarian = system: OVCAR-8 ovarian
# OVCAR-5 ovarian = system: OVCAR-5 ovarian
# OVCAR-4 ovarian = system: OVCAR-4 ovarian
# SK-OV-3 ovarian = system: SK-OV-3 ovarian
# IGROV1 ovarian = system: IGROV1 ovarian
# OVCAR-3 ovarian = system: OVCAR-3 ovarian
# HS 578T breast = system: HS 578T breast
# NCI/ADR-RES ovarian = system: NCI/ADR-RES ovarian
# T-47D breast = system: T-47D breast
# BT-549 breast = system: BT-549 breast
# MDA-MB-435 melanoma = system: MDA-MB-435 melanoma
# SW-620 colon = system: SW-620 colon
# MCF7 breast = system: MCF7 breast
# HCT-116 colon = system: HCT-116 colon
# KM12 colon = system: KM12 colon
# HCC-2998 colon = system: HCC-2998 colon
SMILES,growth (SR leukemia),growth (RPMI-8226 leukemia),growth (OVCAR-8 ovarian),growth (OVCAR-5 ovarian),growth (OVCAR-4 ovarian),growth (SK-OV-3 ovarian),growth (IGROV1 ovarian),growth (OVCAR-3 ovarian),growth (HS 578T breast),growth (NCI/ADR-RES ovarian),growth (T-47D breast),growth (BT-549 breast),growth (MDA-MB-435 melanoma),growth (SW-620 colon),growth (MCF7 breast),growth (HCT-116 colon),growth (KM12 colon),growth (HCC-2998 colon)
Cc1ccc(C2(C)NC(=O)N(CC(=O)Nc3cccc(C)c3)C2=O)cc1 (stereo unspecified),-22.7% (active),67.8%,105%,97.1%,99.3%,97.6%,105%,111%,102%,94.8%,94.4%,90.9%,108%,106%,91.2%,96.1%,96.6%,–
CCCCCCCC/C=C\CCCCCCCCOc1ccc(CC(=O)NCC[N+]2(C)CCCC2)cc1,50.3%,58.2%,50.4%,25%,62.1%,104%,-11.8% (active),84.3%,84.2%,111%,77.2%,73.6%,77.2%,54.5%,57.1%,–,27.5%,37.2%
COc1cc(-c2ccc(-c3ccc(C(=N)N)s3)s2)cc(OC)c1OC,-20.7% (active),-34.7% (active),13.9%,64.6%,45.1%,85%,71.7%,3.44% (active),44.1%,77.9%,39.3%,61.7%,-34.8% (active),-15.5% (active),-6.02% (active),-21.5% (active),27.7%,–
Cc1[nH]c(C(=O)Nc2ccc(C(N)=O)cc2OC(C)C)c(Cl)c1Cl,79.2%,90.4%,101%,98.3%,98.2%,96.4%,95.1%,105%,88.7%,112%,74.9%,95.4%,105%,105%,88.7%,–,98.5%,110%
COC(CCP(=O)(c1ccccc1)c1ccccc1)(C(=O)c1ccccc1)c1ccccc1 (stereo unspecified),-8.14% (active),4.88% (active),77%,84.1%,61.3%,83.5%,-19.4% (active),77.1%,83.5%,57.7%,47.6%,60.4%,71.4%,76%,35.1%,–,57.3%,72.7%
O=C(Nc1cccc(Cl)c1)Oc1c(Cl)c(Cl)c(Cl)c(Cl)c1Cl,96.3%,95.4%,98.9%,95.2%,89%,85%,87.8%,101%,82.8%,103%,80.1%,88.5%,98.7%,100%,84.9%,–,102%,119%
COc1cc(C2=Nc3c(N)nc(N)nc3NC(c3cccc(Nc4ccnc5cc(C(F)(F)F)ccc45)c3)C2)cc(OC)c1OC (stereo unspecified),0.109% (active),10.8%,68.8%,129%,74.7%,88.1%,65.6%,83.5%,62.7%,95.3%,95.4%,112%,69.2%,78.7%,37.3%,–,66.4%,77.2%
Cn1ccnc1C(=O)/C=C/c1ccc(C(=O)Nc2ccccc2F)cc1,6.83% (active),9.83% (active),15.6%,18%,37.7%,51.9%,13.5%,-4.52% (active),17.1%,21.7%,38.3%,-13.2% (active),1.95% (active),13.5%,13.4%,8.83% (active),13.8%,–
